This note sets out measurements from the supplement of paper PMC7156485.

± gives the standard deviation of the averaged measurements.
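Also: TDF denotes transformed human dermal fibroblasts of mesenchymal origin.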

The first assay has as its system HCC1569. The experiment in a line: cell number relative to DMSO (% of DMSO); higher = more cells (less growth inhibition / toxicity). The conditions noted are these: concentration: 10 µM; 24 h. An outline of the steps:
(§1)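 HCC1569 and TDF cells (800 per well, 384-well plates, RPMI with 10% FBS) were treated with compounds at 10 µM for 24 h at 37 °C, in triplicate. Cells were fixed in 3.7% formaldehyde and stained with a rabbit anti-H1.0 antibody, an AlexaFluor 647 secondary and DAPI; six fields per well were imaged at ×10. H1.0 nuclear intensity or cell number is expressed as percent of the plate DMSO control, taking the median of replicates. HCC1569 values were smoothed for positional effects.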
On to `COc1cc(CCC(C)=O)ccc1O` [Vannilylacetone], for which the cell number was 105.

In turn, `O=c1[nH]c(=O)n([C@H]2C[C@H](O)[C@@H](CO)O2)cc1/C=C/Br` [(E)-5-(2-Bromovinyl)-2'-deoxyuridine] yielded a cell number of 104.

Regarding `CC[N+](C)(C)Cc1ccccc1Br.Cc1ccc(S(=O)(=O)[O-])cc1` [Bretylium tosylate], the cell number amounted to 83.4.

With `O=C(c1ccc2c(c1)OCCO2)N1CCCCC1`, the cell number was found to be 105.

Turning to `COc1cc2oc(=O)ccc2cc1O` [Isoscopoletine], the cell number worked out at 105.

`CC1CC2OC2C=CC=CC(=O)Cc2c(Cl)c(O)cc(O)c2C(=O)O1` (configuration not stated) [Radicicol] yielded a cell number of 66.2.

`Nc1cccc(-c2cc3c(Oc4cccc(O)c4)ncnc3[nH]2)c1` [GSK3b Inhibitor XII, TWS119] gave a cell number of 60.2.

`CNC1(C)C2CCC(C2)C1(C)C.Cl` (configuration not stated) [Mecamylamine hydrochloride] returned a cell number of 106.

With `CC1=C(C)C(=O)C(CCCCC#CCCCC#CCO)=C(C)C1=O` [Docebenone], the cell number turned out to be 93.3.

`O=C1c2ccccc2-c2n[nH]c3cccc1c23` returned a cell number of 93.2.

`CN(C)[C@@H]1CCc2[nH]c3ccc(NC(=O)c4ccc(F)cc4)cc3c2C1.Cl` showed a cell number of 99.2.

Molecule `CN(C)CCC(c1ccc(Br)cc1)c1ccccn1.O=C(O)C=CC(=O)O` (single isomer, unassigned; (+)) [(+)-Brompheniramine maleate] registered a cell number of 96.5.

`CC1=NC(=NNc2ccc(C(=O)[O-])cc2)C(COP(=O)([O-])[O-])=C(C=O)C1=O.[Na+].[Na+].[Na+]` displayed a cell number of 101.

The molecule `CS(=O)(=O)CCNCc1ccc(-c2ccc3ncnc(Nc4ccc(OCc5cccc(F)c5)c(Cl)c4)c3c2)o1` [Lapatinib] gave a cell number of 59.8.

`CC1=CCC(C)(C)C=CC(=O)C(C)=CCC1` [Zerumbone] had a cell number of 87.7.

`O=C1CCc2cc(OCCCCc3nnnn3C3CCCCC3)ccc2N1` [Cilostazol] had a cell number of 101.

As for `CN(C(=O)CCCOc1ccc2[nH]c(=O)ccc2c1)C1CCCCC1` [Cilostamide], the cell number was 100.9 ± 0.88.

As for `Cc1ccc(NC(=O)CCCCCC(=O)Nc2ccccc2N)cc1` [N~1~-(2-aminophenyl)-N~7~-(4-methylphenyl)heptanediamide], the cell number was 96.1.

The molecule `Cc1c(-c2cnccn2)ssc1=S` [Oltipraz] came in with a cell number of 105.

As for `COc1cccc2c1C(=O)c1c(O)c3c(c(O)c1C2=O)CC(O)(C(C)=O)CC3OC1CC(N)C(O)C(C)O1` (configuration not stated) [Daunorubicin], the cell number was 53.3 ± 2.3.

Molecule `CC(C)(CO)C(O)C(=O)NCCC(=O)O` (configuration not stated) [Pantothenic acid] returned a cell number of 104.

`CNC(C)C1CCC(N)C(OC2C(N)CC(N)C(OC3OCC(C)(O)C(NC)C3O)C2O)O1` (configuration not stated) [Gentamycin] came in with a cell number of 100.

With `CC(C)CCCC(C)C1CCC2C3CCC4=CC(N=O)CCC4(C)C3CCC12C` [(20S)-cholest-4-en-3-one oxime], the cell number worked out at 99.4.

With `OCc1cc(C(O)CNCCCCCCOCCCCc2ccccc2)ccc1O` (configuration not stated) [Salmeterol], the cell number is 90.4.

`Nc1nc(OCc2cc(Br)cs2)c2[nH]cnc2n1` [6-[(4-bromo-2-thienyl)methoxy]-1H-purin-2-amine] yielded a cell number of 101.

In turn, `CC(=O)C(C)=O` [2,3-Butanedione] yielded a cell number of 103.

The molecule `COC(=O)[C@@H](N)Cc1ccc(O)c(O)c1.Cl` [L-3,4-Dihydroxyphenylalanine methyl ester hydrochloride] gave a cell number of 102.

The next assay relates to TDF. The assay is described as above. The conditions noted are these: concentration: 10 µM; 24 h. An outline of the steps:
as §1
`COCc1nc2c([nH]1)c(=O)n(C)c(=O)n2CC(C)C` [8-Methoxymethyl-3-isobutyl-1-methylxanthine] gave a cell number of 110.

In turn, `O=c1c(O)c(-c2cc(O)c(O)c(O)c2)oc2cc(O)cc(O)c12` [Myricetin] returned a cell number of 101 ± 3.9.

Consider `CCCS(=O)(=O)Nc1ccc(F)c(C(=O)c2c[nH]c3ncc(Cl)cc23)c1F`, for which the cell number amounted to 92.9.

With `CCCNC(=O)NS(=O)(=O)c1ccc(Cl)cc1` [Chlorpropamide], the cell number amounted to 96.2.

In the case of `O=C(Nc1cccc(Cl)c1)Nc1ncc(CCNc2ncnc3ccsc23)s1`, the cell number is 42.9.

Take `COc1c(O)cc2oc(-c3ccc(O)cc3)cc(=O)c2c1O` [5,7-dihydroxy-2-(4-hydroxyphenyl)-6-methoxy-4H-chromen-4-one]: the cell number was 102.

Molecule `Cc1ccc(NC2=CC(=O)c3sc(C)nc3C2=O)cc1` [Cdk4 Inhibitor III] displayed a cell number of 12.

`CC(=O)C1(O)CCC2C3CCC4=CC(=O)CCC4(C)C3CCC21C` (stereo not drawn) [17alpha-hydroxyprogesterone]: the cell number stood at 98.3.

`COc1cc2c(cc1O)CCC1C2CCC2(C)C(O)CCC12` (configuration not stated) [2-methoxyestradiol]: the cell number was found to be 11.5.

Take `CCCn1c(=O)c2[nH]c(-c3ccc(OCC(=O)NCCN)cc3)nc2n(CCC)c1=O` [Xanthine amine congener]: the cell number came out at 104.

`CCOC(=O)C1=C(COCCN)NC(C)=C(C(=O)OC)C1c1ccccc1Cl` (configuration not stated) [Amlodipine] yielded a cell number of 106.

`N=C1Sc2ccccc2C2=NCCCN12` showed a cell number of 99.9.

In turn, `CNC1CC2OC(C)(C1OC)n1c3ccccc3c3c4c(c5c6ccccc6n2c5c31)C(=O)NC4O` (configuration not stated) showed a cell number of 8.22.

Consider `COc1cc(CCC(C)=O)ccc1O` [Vannilylacetone], for which the cell number is 90.8.

`O=c1[nH]c(=O)n([C@H]2C[C@H](O)[C@@H](CO)O2)cc1/C=C/Br` [(E)-5-(2-Bromovinyl)-2'-deoxyuridine] yielded a cell number of 100.

In turn, `CC[N+](C)(C)Cc1ccccc1Br.Cc1ccc(S(=O)(=O)[O-])cc1` [Bretylium tosylate] registered a cell number of 80.2.

For the molecule `O=C(c1ccc2c(c1)OCCO2)N1CCCCC1`, the cell number worked out at 92.2.

The molecule `COc1cc2oc(=O)ccc2cc1O` [Isoscopoletine] gave a cell number of 92.4.

The molecule `CC1CC2OC2C=CC=CC(=O)Cc2c(Cl)c(O)cc(O)c2C(=O)O1` (configuration not stated) [Radicicol] showed a cell number of 15.9.

`Nc1cccc(-c2cc3c(Oc4cccc(O)c4)ncnc3[nH]2)c1` [GSK3b Inhibitor XII, TWS119] returned a cell number of 55.

Turning to `CNC1(C)C2CCC(C2)C1(C)C.Cl` (configuration not stated) [Mecamylamine hydrochloride], the cell number amounted to 108.

The molecule `CC1=C(C)C(=O)C(CCCCC#CCCCC#CCO)=C(C)C1=O` [Docebenone] returned a cell number of 75.3.

`O=C1c2ccccc2-c2n[nH]c3cccc1c23` came in with a cell number of 107.

Molecule `CN(C)[C@@H]1CCc2[nH]c3ccc(NC(=O)c4ccc(F)cc4)cc3c2C1.Cl` came in with a cell number of 90.8.

On to `CN(C)CCC(c1ccc(Br)cc1)c1ccccn1.O=C(O)C=CC(=O)O` (single isomer, unassigned; (+)) [(+)-Brompheniramine maleate], for which the cell number was determined as 79.5.

Consider `CC1=NC(=NNc2ccc(C(=O)[O-])cc2)C(COP(=O)([O-])[O-])=C(C=O)C1=O.[Na+].[Na+].[Na+]`, for which the cell number came out at 103.

As to `CS(=O)(=O)CCNCc1ccc(-c2ccc3ncnc(Nc4ccc(OCc5cccc(F)c5)c(Cl)c4)c3c2)o1` [Lapatinib], the cell number stood at 57.6.

The molecule `CC1=CCC(C)(C)C=CC(=O)C(C)=CCC1` [Zerumbone] registered a cell number of 89.7.

`O=C1CCc2cc(OCCCCc3nnnn3C3CCCCC3)ccc2N1` [Cilostazol]: the cell number was found to be 109.

Take `CN(C(=O)CCCOc1ccc2[nH]c(=O)ccc2c1)C1CCCCC1` [Cilostamide]: the cell number was 109 ± 5.

The molecule `Cc1ccc(NC(=O)CCCCCC(=O)Nc2ccccc2N)cc1` [N~1~-(2-aminophenyl)-N~7~-(4-methylphenyl)heptanediamide] showed a cell number of 70.6.

In turn, `Cc1c(-c2cnccn2)ssc1=S` [Oltipraz] came in with a cell number of 101.

Take `COc1cccc2c1C(=O)c1c(O)c3c(c(O)c1C2=O)CC(O)(C(C)=O)CC3OC1CC(N)C(O)C(C)O1` (configuration not stated) [Daunorubicin]: the cell number turned out to be 8.2 ± 1.4.

Molecule `CC(C)(CO)C(O)C(=O)NCCC(=O)O` (configuration not stated) [Pantothenic acid] gave a cell number of 95.9.

`CNC(C)C1CCC(N)C(OC2C(N)CC(N)C(OC3OCC(C)(O)C(NC)C3O)C2O)O1` (configuration not stated) [Gentamycin]: the cell number came to 95.4.

Regarding `CC(C)CCCC(C)C1CCC2C3CCC4=CC(N=O)CCC4(C)C3CCC12C` [(20S)-cholest-4-en-3-one oxime], the cell number was determined as 110.

For the molecule `OCc1cc(C(O)CNCCCCCCOCCCCc2ccccc2)ccc1O` (configuration not stated) [Salmeterol], the cell number worked out at 100.

Turning to `Nc1nc(OCc2cc(Br)cs2)c2[nH]cnc2n1` [6-[(4-bromo-2-thienyl)methoxy]-1H-purin-2-amine], the cell number was determined as 107.

`CC(=O)C(C)=O` [2,3-Butanedione] gave a cell number of 103.

For the molecule `COC(=O)[C@@H](N)Cc1ccc(O)c(O)c1.Cl` [L-3,4-Dihydroxyphenylalanine methyl ester hydrochloride], the cell number is 110.
